# An excerpt weighted towards active compounds, which were near 19% of everything screened.
# DT40 TDP1 CPT: growth inhibition of DT40 Tdp1-/-;hTDP1 cells with camptothecin (screen for TDP1 inhibitors) | Potency, µM (top dose mostly 46.2 µM), without a hit: at the highest dose activity change, negative = growth inhibition, actives largely listed as inhibitors | 12% of 420,000 active | chicken DT40 Tdp1-/-;hTDP1 cells + 20 nM CPT, ATP luminescence, 48 h; note: nearly all actives have a fitted effect of over 55% in size
#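 Chicken DT40 Tdp1-/- cells stably complemented with human TDP1 were seeded at 400 cells/well in medium containing 20 nM camptothecin, exposed to pin-transferred compounds, and grown at 37 °C for at least 48 hr. Viability was read as ATP luminescence.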
# RORg inh: blocks mouse ROR gamma transcriptional activity. Potency, µM (doses to about 53.6 µM), inactives show at the top dose activity change, negative = inhibition, actives largely listed as inhibitors. P51450. Drosophila S2 Gal4-RORgamma UAS-luciferase reporter, 20 h. 5.4% of 310,000 active. AID 2551; note: nearly all actives have a fitted effect of over 60% in size
#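 Schneider cells (Drosophila), stable Gal4 DBD–ROR gamma + UAS-luc; 1 hr cmpd preincubation; Cu2+ induction 700 uM final; 20 hr ambient; luminescence.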
# TDP1 cell noCPT: qHTS for Inhibitors of human tyrosyl-DNA phosphodiesterase 1 (TDP1): qHTS in cells in absence of CPT; DT40 Tdp1-/- hTDP1 cells, no CPT, ATP luminescence, 48 h; Potency, µM (titrated, usually from 46.2 µM), for inactives: top-dose activity change, negative = growth inhibition, most hits filed as inhibitors; 15% of 420,000 active; AID 686978, 2013; note: nearly all actives have a fitted effect of over 55% in size
#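 Luminescent ATP content (CellTiter-Glo) served as the growth readout. Knockout chicken DT40 cells expressing human TDP1 were exposed to compounds without camptothecin for a minimum 48 hr at 37 °C.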
# VP16 counter: counter-screen for ROR gamma inhibitors: Gal4-VP16 reporter | Potency, µM (series often up to 53.6 µM), without a hit: at the top dose activity, negative = inhibition, most hits filed as inhibitors | 3.5% of 310,000 active | Drosophila S2 Gal4-VP16 UAS-luciferase, luminescence, 20 h;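 note: Gal4-VP16 expression switched on by copper sulfate through the metallothionein promoter; nearly all actives have a fitted effect of over 50% in size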
# TDP1 block: TDP1 (human) enzyme inhibition | Q9NUW8 | recombinant TDP1, AlphaScreen DNA substrate cleavage | Potency, µM (titrated, usually from 130 µM), without a hit: at the highest dose activity change, negative = inhibition, usual class: inhibitors | 0.28% of 350,000 active; note: nearly all actives have a fitted effect of over 40% in size
# Target sequence (Q9NUW8 whole entry, looked up): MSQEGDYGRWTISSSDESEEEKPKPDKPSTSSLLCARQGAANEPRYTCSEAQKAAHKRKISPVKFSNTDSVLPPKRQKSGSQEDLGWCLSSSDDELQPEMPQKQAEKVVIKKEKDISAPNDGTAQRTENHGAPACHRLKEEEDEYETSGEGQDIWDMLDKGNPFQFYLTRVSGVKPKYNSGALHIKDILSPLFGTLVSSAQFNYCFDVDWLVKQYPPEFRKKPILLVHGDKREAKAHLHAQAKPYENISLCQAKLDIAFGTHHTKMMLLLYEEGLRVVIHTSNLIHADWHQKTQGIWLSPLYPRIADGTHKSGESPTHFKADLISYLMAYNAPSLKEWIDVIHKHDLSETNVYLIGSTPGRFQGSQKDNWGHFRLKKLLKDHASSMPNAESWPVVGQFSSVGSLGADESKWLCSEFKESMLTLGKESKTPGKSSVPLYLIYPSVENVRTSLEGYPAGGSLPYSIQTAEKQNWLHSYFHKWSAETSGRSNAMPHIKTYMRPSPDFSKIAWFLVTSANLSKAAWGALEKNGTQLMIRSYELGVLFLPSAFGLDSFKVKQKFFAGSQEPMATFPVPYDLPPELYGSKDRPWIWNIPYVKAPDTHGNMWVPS
#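 Tdp1 1 nM final; 15 min RT w/ cpd; substrate 15 nM, 5 min; beads 10 ug/ml, 10 min; AlphaScreen read. Neg ctrl: no enzyme.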
# * hit, by the source's call; ? = inconclusive; · = not tested or not shown; [ ] = dose if it differs, or a comment. Calls come from the whole dose curve; as a rule, active = well fitted curve in the direction sought with a large enough effect; inconclusive = small, poorly fitted or top-dose-only effect, or another doubt; inactive = no such curve, though single readings can be large; an effect the other way counts as inactive or inconclusive. % is set by controls: 0 for no effect and ±100 for the full control effect; potency is the fitted concentration of half-maximal effect.
SMILES,DT40 TDP1 CPT,RORg inh,TDP1 cell noCPT,VP16 counter,TDP1 block
COc1ccc(Cn2ccc3nc(C)c(C(=O)NCc4ccc(SC)cc4)cc3c2=O)cc1,-4%,·,?,·,5%
CN1/C(=C\C(=O)Nc2ccc(Br)cc2)C(C)(C)c2ccccc21,?,8%,-9%,-18%,5%
COc1ccc(C(=O)Nc2sc3c(c2C#N)CCN(C(C)=O)C3)cc1,3.3µM*,-18%,4.1µM*,-11%,6%
Cc1ccccc1C(=O)N1CCC(n2nccc2NC(=O)C2CC2)CC1,0%,8%,-4%,3%,-1%
COc1cccc(OCc2cc(C(=O)N(C)C3CC(C)(C)NC(C)(C)C3)no2)c1,-9%,-6%,6%,4%,1%
CCOC(=O)C1CCN(C(=O)Nc2c(-c3ccccc3)noc2C)CC1,12%,-9%,0%,-1%,·
O=C(CSc1nccc(=O)[nH]1)Nc1cc(C(F)(F)F)ccc1N1CCOCC1,-11%,14%,-10%,9%,·
CN(C)C(=O)c1ccc(-c2ccc3ncnc(NC4CCNCC4)c3c2)cc1,7%,18%,-3%,2%,-4%
CCOc1ccc(NS(=O)(=O)c2cc(NC(=O)c3cccc(C)c3)ccc2Cl)cc1,16µM*,?,?,-9%,0%
COc1ccc(CCC(C)NC2CCCCCCC2)cc1 (stereo unspecified),?,-2%,?,-2%,·
Cc1ccc(-n2c3nc(=O)[nH]c(=O)c-3cc3cc([N+](=O)[O-])ccc32)cc1C,0.58µM*,?,1.3µM*,?,-1%
COc1cc(OC)cc(C(=O)NCC(=O)Nc2ccc(-c3ccccc3)cc2)c1,16µM*,?,18µM*,0%,3%
CCOc1ccc(NC(=S)N=Nc2c(O)[nH]c3ccccc23)cc1,9.2µM*,2.2µM*,7.3µM*,5µM*,11%
NC(=S)N=Nc1c(O)n(CCCl)c2ccc(Cl)cc12,?,0.79µM*,23µM*,3.5µM*,0%
CCOC(=O)Nc1nc(-c2ccc(Cl)cc2Cl)cs1,?,5%,10µM*,10%,3%
O=S(=O)(Nc1ccc(Br)cc1)c1ccc2nc(-c3ccccc3)[nH]c2c1,?,·,?,·,8%
O=C(Cc1ccc(F)cc1)Nc1ccccc1N1CCCC1,?,10%,?,2%,8%
CC(=O)c1sc(Nc2ccccc2)nc1C,-20%,·,-15%,·,·
C/C(CCN1CCc2nc(-c3ccccc3)c(-c3ccccc3)cc2C1)=N\O[C@@H](C)CN1CCCc2nc(C)c(C)cc21,·,-13%[10 µM],·,-12%[10 µM],8%[21 µM]
COc1ccc(-c2ccc3sc4ccccc4c(=O)c3c2)cn1,-8%,·,-13%,·,·
Cn1c(=O)c2c(ncn2CC(=O)OCCCC(=O)c2ccc(Br)cc2)n(C)c1=O,18µM*,·,6.5µM*,·,1%
Cc1ccc(S(=O)(=O)N2CCN(c3ncccn3)CC2)cc1C,5.8µM*,·,?,·,·
O=C1S/C(=C\c2ccc(Cl)cc2)C(=O)N1CCn1cnnn1,-8%,1%,?,13%,3%
CCc1ccc(N2CSC3=C(C#N)C(c4cccs4)CC(=O)N3C2)cc1 (stereo unspecified),?,37%,16µM*,15%,0%
Cn1c2c(c(=O)n(C)c1=O)C(NC(=O)c1cccs1)(C(F)(F)F)C(=O)N2 (stereo unspecified),3%,40%,-6%,4%,0%
CCNc1nc(NC(C)(C)C)nc(N2CCCCC2)n1,21µM*,?,21µM*,?,5%
c1ccc(OCCN2CCN(C(c3ccccc3)c3ccccc3)CC2)cc1,?,-9%,15µM*,-21%,·
S=c1nc(NCc2ccc3c(c2)OCO3)c2ccccc2[nH]1,-8%,13µM*,2%,?,·
O=S(=O)(/N=S1\CC=CCN1S(=O)(=O)c1ccccc1)c1ccccc1 (stereo unspecified),?,·,21µM*,·,·
